The text below walks through data of PubChem BioAssay AID743291 (Broad Institute, 2014).

The target in this assay is Caspase-3 (Homo sapiens) (UniProt P42574). The assay can be described thus: caspase-3 enzyme inhibitors, selectivity check, dose response, selectivity assay for caspase-6 allosteric inhibitor project, biochemical, fluorescence, cherry-picked samples (AID 743291).

Entries with a potency or affinity are not part of this list. Active and inactive are the calls of the source.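 The calls were made as follows: active = signal drop with fitted half-maximal dose at most twice the top valid dose, active in every repeat; inconclusive = repeats disagree, or flat partial inhibition, or poor fit; inactive = inactive in every repeat, including opposite effects.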

Caspase-3 (Homo sapiens), sequence (P42574 whole entry, looked up): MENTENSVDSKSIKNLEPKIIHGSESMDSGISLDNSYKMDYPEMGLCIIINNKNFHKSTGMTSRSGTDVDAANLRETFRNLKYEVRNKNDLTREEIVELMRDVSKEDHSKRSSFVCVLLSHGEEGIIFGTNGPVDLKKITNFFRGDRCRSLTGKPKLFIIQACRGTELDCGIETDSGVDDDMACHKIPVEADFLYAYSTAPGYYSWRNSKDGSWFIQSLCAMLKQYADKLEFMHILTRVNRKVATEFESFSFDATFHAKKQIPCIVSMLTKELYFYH

Consider `CN1CCc2cc3c(c4c2C1Cc1ccccc1-4)OCO3` (stereo unspecified), for which the result was inactive.
